AmpC no deterg = AmpC beta-lactamase inhibition without detergent | Potency, µM (highest dose often 57.1 µM), without a hit: at the highest dose activity change, negative = inhibition, hits mostly inhibitors | P00811 | hit rate 0.52% among 330,000 | AmpC nitrocefin hydrolysis, absorbance 480 nm, 0.0001% Triton;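 further: potency means the concentration at half of the fitted maximal effect; plate controls were no compound for no effect and no enzyme for full effect; nearly all actives have a fitted effect of over 20% in size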
Target sequence (P00811 whole entry, looked up): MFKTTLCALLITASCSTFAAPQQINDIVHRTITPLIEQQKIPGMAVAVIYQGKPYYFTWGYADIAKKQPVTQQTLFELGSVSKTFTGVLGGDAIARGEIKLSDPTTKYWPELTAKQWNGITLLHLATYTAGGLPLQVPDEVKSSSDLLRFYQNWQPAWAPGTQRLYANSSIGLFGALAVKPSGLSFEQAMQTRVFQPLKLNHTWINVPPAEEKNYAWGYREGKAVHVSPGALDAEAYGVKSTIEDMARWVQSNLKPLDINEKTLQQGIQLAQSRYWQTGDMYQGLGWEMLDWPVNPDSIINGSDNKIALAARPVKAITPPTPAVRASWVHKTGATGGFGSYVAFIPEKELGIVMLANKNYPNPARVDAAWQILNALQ
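AmpC (5.3 nM in the dispensed reagent) in 20 mM phosphate pH 7.0 with 0.01% (detergent screen) or 0.0001% Triton X-100 was preincubated with compounds for 15 min at room temperature. Nitrocefin was then added from an 800 uM solution, and hydrolysis was followed at 480 nm.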
AmpC inh detg = AmpC beta-lactamase inhibition with detergent present | P00811 | Potency, µM (top dose mostly 114 µM), inactives show at the top dose activity change, negative = inhibition, hits mostly inhibitors | AmpC hydrolysis of nitrocefin, absorbance 480 nm, 0.01% Triton | AID 485294 | hit rate 0.041% among 370,000;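 further: potency means the concentration at half of the fitted maximal effect; 0% = no-compound wells and -100% = no-enzyme wells; nearly all actives have a fitted effect of over 25% in size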
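AmpC (5.3 nM in the dispensed reagent) in 20 mM phosphate pH 7.0 with 0.01% (detergent screen) or 0.0001% Triton X-100 was preincubated with compounds for 15 min at room temperature. Nitrocefin was then added from an 800 uM solution, and hydrolysis was followed at 480 nm.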
HCMV inh = inhibitors of human cytomegalovirus; HFF cells, HCMV-luciferase reporter, 72 h; hits give low values; activity change, negative = inhibition, % at 57.5 µM; hit rate 4.5% among 410,000; AID 1259415; in the data active means activity change below about -60%; inconclusive means no clear call, values can overlap the other calls; inactive means above about -39%
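Human foreskin fibroblasts infected with luciferase-reporter HCMV at MOI 1 PFU/cell, compounds at two doses. Luciferase measured 72 h post infection; normalized to buffer-only basal and Salinomycin (10uM) controls.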
FMDV inh = foot and mouth disease virus antiviral activity; AID 1159524; Potency, µM (series often up to 57.9 µM), inactives show at the highest dose activity change, negative = inhibition, usual class: inhibitors; hit rate 1.2% among 410,000; FMDV antiviral cell-based qHTS; calls by dose curve; tested in HEK293T cells; further: read-out not given here; potency means the concentration at half of the fitted maximal effect; nearly all actives have a fitted effect of over 45% in size
HCV inh = inhibitors of hepatitis C virus infection | AID 651820 | Huh7.5.1 HCVcc-Cre infection, luciferase reporter, 44 h | hit rate 3.4% among 340,000 | Potency, µM (top dose mostly 41.8 µM), without a hit: top-dose activity change, negative = inhibition, hits mostly inhibitors; further: potency means the concentration at half of the fitted maximal effect
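Infectious HCV cell culture screen: compound-treated cells (1,000/well, pre-plated 4 h) are infected with HCVcc-Cre at roughly 0.5 moi and grown 44 h. Infection is quantified by luciferase signal after 15 min substrate incubation at room temperature.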
The depositor's hits bear a star; ? = inconclusive; nt = no result given; + = active, no number. The list is not random: actives were taken first. Their share in the collection is about 7.3%. Unless noted, the call rests on the fitted dose curve; in most records, active means well fitted curve in the direction sought with a large enough effect; inconclusive means small, poorly fitted or top-dose-only effect, or another doubt; inactive means no such curve, though single readings can be large; an effect the other way counts as inactive or inconclusive. Unless noted, on the % scale 0 is the no-effect control and ±100 the full control effect.

SMILES	AmpC no deterg	AmpC inh detg	HCMV inh	FMDV inh	HCV inh
COc1cccc(-c2sc3ccccc3c2-c2ccc(OCCN(C)C)cc2)c1	141%	nt	-40	?	11µM*
CN(C)c1ccc(/C=C2\C(=O)NC(=O)N(CCc3ccc(F)cc3)C2=O)cc1	-45%	-11%	27	-3%	20%
Cc1ccc(CSC2=Nc3ccccc3C3=NC(=O)CN23)cc1	-10%	6%	?	-11%	7.9µM*
CCC(C)Sc1cc(C(F)(F)F)c(C(=O)Nc2ccc(Cl)cc2)cn1 (stereo not drawn)	10µM*	8%	-33	?	22µM*
Cc1nnc(SC(C)C(=O)Nc2ncc(Cl)cc2Cl)n1Cc1ccccc1 (stereo not drawn)	78%	-10%	-29	-8%	13%
CCC(C)c1ccc(C(C)NC(=S)NCc2ccc(F)cc2)cc1 (stereo not drawn)	-13%	-9%	-67*	?	7.1µM*
Oc1cccc(Nc2nc(NCC3CCCO3)c3ccccc3n2)c1 (stereo not drawn)	-27%	?	nt	0%	?
O=C(NCC(=O)N1CCN(c2ccccc2)CC1)c1ccccc1	-10%	-4%	nt	9%	-4%
Cc1cc(C)c2c(-n3cccc3)c(C(=O)NCCc3ccc(Cl)cc3)sc2n1	nt	19%	-24	-29%	nt
C/C(=N\NC(=O)c1ccccc1)c1c(C)[nH]n(-c2ccccc2)c1=O	-35%	-1%	-97*	-3%	?
Cc1cccc(NC(=S)N/N=C2/CCCCc3ccccc32)c1	32µM*	-3%	7	0%	-71%
CC(C)c1cnc2c(c1SCC(=O)Nc1cccc(F)c1)c(=O)n(C)c(=O)n2C	nt	8%	-6	41%	nt
CCCCCCCn1c(=N)n(CC(O)c2ccco2)c2ccccc21 (stereo not drawn)	23%	0%	-73*	-16%	8.9µM*
Cc1cccc(Nc2nc(N)c([N+](=O)[O-])c(N3CC(C)CC(C)C3)n2)c1 (stereo not drawn)	-53%	8%	-63*	22µM*	6.3µM*
C[C@H]1CN([C@@H](C)CO)C(=O)c2cccc(NC(=O)C3CC3)c2O[C@H]1CN(C)S(=O)(=O)c1cccs1	138%	nt	-20	15%	18%
CC1=Nc2cc(C(=O)NC3CCCC3)ccc2Sc2ccc(C)cc21	nt	23%	-93*	-2%	nt
Cc1ccc(C)n1C1C(=O)N(C)c2ccccc21 (stereo not drawn)	nt	nt	0	nt	nt
O=[N+]([O-])c1ccc(S(=O)(=O)N2CCn3cccc3C2c2ccc(Br)cc2)cc1 (stereo not drawn)	nt	-1%	-27	?	nt
COc1ccccc1C(=O)Nc1cc(Cl)ccc1-n1cncn1	23%	5%	42	-12%	?
O/C=c1\ccc2cccc3nc(C(F)(F)F)nc1c23	13µM*	1%	-26	13µM*	?
c1csc(CNc2nc(CN3CCCC(c4nc5ccccc5o4)C3)nc3ccccc23)c1 (stereo not drawn)	nt	nt	nt	8%	nt
CC(=O)N1c2ccccc2C(C)(c2ccc(C)cc2)CC1(C)C (stereo not drawn)	nt	3%	1	?	nt
C=CCn1c(O)c(N=NC(=S)Nc2ccccc2F)c2cc(S(=O)(=O)N3CCOCC3)ccc21	26%	3%	-70*	-23%	?
O=C(O)C1CCCN(C(=O)c2cccc3ccccc23)C1 (stereo not drawn)	-14%	-16%	0	3%	2%
Cc1ccc(C)c(S(=O)(=O)Nc2ccc(S(=O)(=O)Nc3ncccn3)cc2)c1	-14%	1%	-4	10%	6%
SMILES	AmpC no deterg	AmpC inh detg	HCMV inh	FMDV inh	HCV inh
CCOC(=O)c1c(C(F)(F)F)cc(-c2ccc(F)cc2)nc1C	-4%	-12%	29	8%	-13%
Cc1ccc(-c2nnc(Nc3ccc(C(N)=O)cc3)c3ccccc23)cc1S(N)(=O)=O	nt	-1%	-16	14%	nt
O=C1c2ccccc2-c2onc3ccc(NCc4ccco4)c1c23	?	-15%	nt	?	10µM*
COc1ccc(OC)c(NC(=O)c2oc3c(c2C)-c2nn(Cc4ccc(Cl)cc4)cc2CC3)c1	nt	21%	?	-2%	nt
O=C(N/N=C/c1ccc(O)c2ncccc12)c1cccc(Br)c1	-52%	5%	-99*	-4%	3.5µM*
OCCC1CN(Cc2cnc(-c3ccc(Cl)cc3)nc2)CCN1C1CCCC1 (stereo not drawn)	34%	-14%	?	?	7.1µM*
